# Measured values from PubChem BioAssay AID652105 (National Center for Advancing Translational Sciences (NCATS), 2013).
# Among all 330,000 compounds or so, about 4,100 (1.2%) were called active. About 2% were inconclusive and are not listed. How the source made its calls: active means max response of -50% or lower; inconclusive means between -30% and -50%; inactive means -30% or higher. Many of the other results were omitted from the sample, so actives are more common in it than they were.
# Target: Phosphatidylinositol 5-phosphate 4-kinase type-2 alpha (Homo sapiens) (UniProt P48426)
# Test: qHTS for Inhibitors of phosphatidylinositol 5-phosphate 4-kinase (PI5P4K); further: value at the top dose of about 77 µM
# Conditions: PI5P4Kalpha enzyme, ADP-Glo luminescence, 60 min; active compounds read low
# Summary of the method: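 ADP-Glo luminescence end-point read after a 60 min room-temperature kinase reaction of PI5P4Kalpha plus substrate, initiated with ATP at 5 microM final. Buffer: 0.038 M HEPES pH 7.4, EGTA, 0.1% CHAPS, 5% DMSO.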
# On the % scale 0 is the no-effect control and ±100 the full control effect.
# Chain of Phosphatidylinositol 5-phosphate 4-kinase type-2 alpha (Homo sapiens) (P48426 whole entry, looked up): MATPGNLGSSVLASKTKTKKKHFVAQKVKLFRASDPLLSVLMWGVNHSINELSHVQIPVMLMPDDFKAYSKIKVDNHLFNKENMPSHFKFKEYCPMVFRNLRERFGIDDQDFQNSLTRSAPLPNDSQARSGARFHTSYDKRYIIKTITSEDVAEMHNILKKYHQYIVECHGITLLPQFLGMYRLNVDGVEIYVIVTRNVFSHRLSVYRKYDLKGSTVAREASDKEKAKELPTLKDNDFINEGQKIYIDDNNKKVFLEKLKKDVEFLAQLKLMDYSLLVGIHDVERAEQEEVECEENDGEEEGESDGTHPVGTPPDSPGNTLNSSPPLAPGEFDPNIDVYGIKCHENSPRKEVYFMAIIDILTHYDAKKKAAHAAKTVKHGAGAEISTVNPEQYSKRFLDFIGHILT
row,SMILES,max response
1,Nc1ncnc2c1ncn2[C@@H]1O[C@H](C(=O)NS(=O)(=O)c2c(Cl)nc3sccn23)[C@@H](O)[C@H]1O,-5.36% (inactive)
2,COc1ccc(CNC(=O)C2CCN(C(=O)c3ccccc3)CC2)cc1,6.89% (inactive)
3,Cc1ccc(/C=N/NC(=S)Nc2cccc(S(=O)(=O)N(C)C)c2)o1,-3.83% (inactive)
4,COc1ccc(OCc2n[nH]c(=S)n2N)cc1,-58.2% (active)
5,CC(=O)Nc1cc(-c2ccccc2N(C)C)cn2c(-c3ccc(F)c(Cl)c3)cnc12,-1.56% (inactive)
6,CC1(C)OC(=O)C2=C(C[C@@H](C3CC3)O[C@H]2c2ccc(Cl)cc2)O1,8.12% (inactive)
7,CCC(C)Cn1c(O)cc2nn(-c3nc4ccccc4s3)c(=O)c-2c1C (stereo not given),-79.1% (active)
8,O=C(CCCCCN1C(=O)c2cccc3cccc(c23)C1=O)NCc1ccco1,0.75% (inactive)
9,CN1C2CCC1CC(NC(=O)c1ccc([N+](=O)[O-])cc1)C2 (stereo not given),0.848% (inactive)
10,CC(C)NC(=O)NC(=O)COC(=O)c1ccc(NC(=O)CC#N)cc1,-8.69% (inactive)
11,Cc1ccc(S(=O)(=O)Oc2ccc(/C=N/NC(=O)c3ccncc3)cc2)cc1,3.82% (inactive)
12,COC(=O)c1ccc(CN2C(=O)C(Cc3ccccc3)ON=C2c2ncccc2C)o1 (stereo not given),-4% (inactive)
13,C#CCOCCOCCOCCNc1nc(N2CCN(C(=O)Cn3cc(CCO)nn3)CC2)nc(N2CCN(C(=O)Cn3cc(CCCN=C(N)N)nn3)CC2)n1,1.27% (inactive)
14,O=[N+]([O-])c1ccc(N2CCSCC2)cc1O,-3.3% (inactive)
15,OC[C@@H]1CN(Cc2ccc3c(c2)OCO3)C[C@H](n2cnc3c(NCc4ccco4)ncnc32)O1,-4.15% (inactive)
16,CC1(Oc2ccccc2-c2ccno2)CCN(Cc2ccc(-c3ccccc3)o2)C1 (stereo not given),-1.74% (inactive)
17,Nc1ccccc1SCc1cc([N+](=O)[O-])cc2c1OCOC2,0.872% (inactive)
18,CCSc1nc(C)c(CCOc2cccc(C)c2)c(=O)[nH]1,0.672% (inactive)
19,CCCNC(=O)c1cc2c(c(-c3cccc(-c4ccc(C#N)cc4)c3)n1)[C@@H](CCO)N(C(=O)CC)C2,-0.337% (inactive)
20,Cc1ccc2[nH]cc(CCCN3C(=O)c4ccccc4C3=O)c2c1,-7.36% (inactive)
21,O=C1/C(=C/c2ccc(F)cc2)SC(=S)N1NS(=O)(=O)c1ccccc1,-65.3% (active)
22,O=C(COc1ccccc1Cl)Nc1ccc(C(=O)c2ccc(C(=O)O)cc2)cc1,-70.5% (active)
23,CCCCN(C=O)c1c(CC)nc2c(OCc3ccccc3C(=O)OC)cccn12,-7.91% (inactive)
24,Cc1cc(O)c(C(=O)/C=C/c2c(F)c(F)c(F)c(F)c2F)c(=O)o1,-77.8% (active)
25,CCc1nc2c(OCc3ccc(C(=O)OC)cc3)cccn2c1N(C)C(=O)C(C)C,-5.01% (inactive)
